# Source: publication PMC7862700, “An all-to-all approach to the identification of sequence-specific readers for epigenetic DNA modifications on cytosine”
# Assays:
# Assay in all cases: DAPPL (digital affinity profiling via proximity ligation, sequencing); 10 mM Tris-HCl pH 7.5, 50 mM NaCl, 1 mM DTT, 4% glycerol, room temperature, 30 min; GST-TFs on glutathione beads, 16-mer random dsDNA library, 0.1% formaldehyde crosslink after washing; high values mean tight binding
# [1] = biological target: T1, FLI1 (Homo sapiens, UniProt Q01543 1-452); conditions: protein: recombinant; tags: N-terminal GST; dsDNA, one strand shown
# T1 sequence: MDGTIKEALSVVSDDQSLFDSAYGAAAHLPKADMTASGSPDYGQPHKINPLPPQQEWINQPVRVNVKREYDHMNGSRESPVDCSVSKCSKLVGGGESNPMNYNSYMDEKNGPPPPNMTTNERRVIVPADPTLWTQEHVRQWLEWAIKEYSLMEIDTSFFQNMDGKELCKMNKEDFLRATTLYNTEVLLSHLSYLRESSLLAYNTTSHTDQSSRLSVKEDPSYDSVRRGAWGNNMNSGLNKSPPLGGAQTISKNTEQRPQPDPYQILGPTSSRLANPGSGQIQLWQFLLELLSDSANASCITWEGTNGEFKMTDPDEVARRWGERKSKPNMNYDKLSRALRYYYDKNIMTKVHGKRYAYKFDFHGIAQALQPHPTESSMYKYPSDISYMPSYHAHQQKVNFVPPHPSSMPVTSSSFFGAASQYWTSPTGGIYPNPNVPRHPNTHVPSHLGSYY
# Procedure, shortened: (§1)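 A tag-only sample was pooled with DNA-barcoded human transcription factors that had been expressed in yeast as GST fusions and captured on glutathione beads. The pools were incubated for 30 min at room temperature with 200 nmole of a random double-stranded 16-mer DNA library in Tris/NaCl/DTT/glycerol buffer, then washed, crosslinked with 0.1% formaldehyde, proximity-ligated (BsaI/T4 ligase, 1 h, 37 °C), PCR-amplified and sequenced on an Illumina NextSeq500. Binding signal is each hexamer's read frequency for a factor divided by its frequency for the tag-only sample.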
# [2] = biological target: T2, ELK1 (Homo sapiens, UniProt P19419 1-428); conditions: protein: recombinant; tags: N-terminal GST; dsDNA, one strand shown
# T2 sequence: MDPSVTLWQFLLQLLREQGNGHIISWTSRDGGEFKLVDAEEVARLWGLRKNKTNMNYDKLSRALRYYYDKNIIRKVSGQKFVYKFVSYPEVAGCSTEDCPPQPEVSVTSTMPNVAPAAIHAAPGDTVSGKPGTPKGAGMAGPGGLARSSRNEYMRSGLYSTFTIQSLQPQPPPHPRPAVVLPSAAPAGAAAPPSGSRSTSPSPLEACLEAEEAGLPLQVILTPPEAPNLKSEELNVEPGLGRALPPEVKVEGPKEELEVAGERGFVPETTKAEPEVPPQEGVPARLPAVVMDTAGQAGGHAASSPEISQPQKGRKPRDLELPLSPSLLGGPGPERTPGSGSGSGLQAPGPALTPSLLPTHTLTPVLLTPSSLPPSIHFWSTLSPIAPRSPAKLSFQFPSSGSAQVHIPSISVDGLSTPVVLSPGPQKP
# Procedure, shortened: as §1
# [3] = biological target: T3, GABPA (Homo sapiens, UniProt Q06546 1-454); conditions: protein: recombinant; tags: N-terminal GST; dsDNA, one strand shown
# T3 sequence: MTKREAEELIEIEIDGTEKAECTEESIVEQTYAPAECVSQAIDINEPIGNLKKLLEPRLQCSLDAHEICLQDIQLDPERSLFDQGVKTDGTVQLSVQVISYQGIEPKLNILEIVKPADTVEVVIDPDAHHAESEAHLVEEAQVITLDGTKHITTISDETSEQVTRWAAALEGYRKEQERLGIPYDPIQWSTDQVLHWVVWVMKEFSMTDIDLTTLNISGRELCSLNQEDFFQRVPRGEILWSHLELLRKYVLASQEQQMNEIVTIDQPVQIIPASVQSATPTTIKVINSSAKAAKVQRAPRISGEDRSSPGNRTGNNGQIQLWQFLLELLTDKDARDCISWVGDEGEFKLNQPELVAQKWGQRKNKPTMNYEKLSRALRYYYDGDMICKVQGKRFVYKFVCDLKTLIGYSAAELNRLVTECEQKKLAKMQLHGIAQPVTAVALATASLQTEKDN
# Procedure, shortened: as §1
# [4] = biological target: T4, ERG (Homo sapiens, UniProt P11308 1-479); conditions: protein: recombinant; tags: N-terminal GST; dsDNA, one strand shown
# T4 sequence: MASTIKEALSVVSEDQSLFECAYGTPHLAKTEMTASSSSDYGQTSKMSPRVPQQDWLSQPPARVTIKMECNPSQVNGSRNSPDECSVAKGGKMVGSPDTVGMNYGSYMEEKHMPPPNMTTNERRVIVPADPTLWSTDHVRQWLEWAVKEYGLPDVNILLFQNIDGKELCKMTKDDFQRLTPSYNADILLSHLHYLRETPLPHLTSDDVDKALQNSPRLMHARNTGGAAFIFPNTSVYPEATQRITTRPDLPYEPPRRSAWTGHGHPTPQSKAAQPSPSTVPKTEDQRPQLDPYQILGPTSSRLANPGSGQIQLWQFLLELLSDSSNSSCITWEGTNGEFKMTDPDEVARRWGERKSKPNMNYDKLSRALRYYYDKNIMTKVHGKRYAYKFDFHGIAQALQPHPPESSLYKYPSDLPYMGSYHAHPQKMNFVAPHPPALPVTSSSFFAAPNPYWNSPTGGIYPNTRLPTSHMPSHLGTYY
# Procedure, shortened: as §1
# [5] = biological target: ELF1 (Homo sapiens, UniProt P32519 1-619); conditions: protein: recombinant; tags: N-terminal GST; dsDNA, one strand shown
# Procedure, shortened: as §1
# [6] = biological target: T5, EHF (Homo sapiens, UniProt Q9NZC4 1-300); conditions: protein: recombinant; tags: N-terminal GST; dsDNA, one strand shown
# T5 sequence: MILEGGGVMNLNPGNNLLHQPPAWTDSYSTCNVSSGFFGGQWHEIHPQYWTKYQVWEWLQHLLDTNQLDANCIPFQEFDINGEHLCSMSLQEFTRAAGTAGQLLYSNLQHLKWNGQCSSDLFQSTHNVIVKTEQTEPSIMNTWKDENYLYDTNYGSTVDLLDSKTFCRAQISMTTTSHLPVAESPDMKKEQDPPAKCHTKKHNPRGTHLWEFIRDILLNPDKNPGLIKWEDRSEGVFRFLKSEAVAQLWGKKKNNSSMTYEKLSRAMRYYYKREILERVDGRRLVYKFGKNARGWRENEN
# Procedure, shortened: as §1
# [7] = biological target: SPI1 (Homo sapiens, UniProt P17947 1-270); conditions: protein: recombinant; tags: N-terminal GST; dsDNA, one strand shown
# Procedure, shortened: as §1
# [8] = biological target: SPIB (Homo sapiens, UniProt Q01892 1-262); conditions: protein: recombinant; tags: N-terminal GST; dsDNA, one strand shown
# Procedure, shortened: as §1
# [9] = biological target: T6, ELK3 (Homo sapiens, UniProt P41970 1-407); conditions: protein: recombinant; tags: N-terminal GST; dsDNA, one strand shown
# T6 sequence: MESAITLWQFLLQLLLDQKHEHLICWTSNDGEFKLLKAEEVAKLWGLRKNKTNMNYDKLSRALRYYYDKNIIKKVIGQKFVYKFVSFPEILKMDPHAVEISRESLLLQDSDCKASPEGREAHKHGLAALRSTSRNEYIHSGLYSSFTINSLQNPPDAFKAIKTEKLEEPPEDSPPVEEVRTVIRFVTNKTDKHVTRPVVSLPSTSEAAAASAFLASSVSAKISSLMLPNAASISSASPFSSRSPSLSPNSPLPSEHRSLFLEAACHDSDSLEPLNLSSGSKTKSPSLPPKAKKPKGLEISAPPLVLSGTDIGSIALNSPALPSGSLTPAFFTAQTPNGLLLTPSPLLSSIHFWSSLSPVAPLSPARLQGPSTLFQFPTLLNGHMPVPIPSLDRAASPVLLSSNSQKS
# Procedure, shortened: as §1
# [10] = biological target: T7, FEV (Homo sapiens, UniProt Q99581 1-238); conditions: protein: recombinant; tags: N-terminal GST; dsDNA, one strand shown
# T7 sequence: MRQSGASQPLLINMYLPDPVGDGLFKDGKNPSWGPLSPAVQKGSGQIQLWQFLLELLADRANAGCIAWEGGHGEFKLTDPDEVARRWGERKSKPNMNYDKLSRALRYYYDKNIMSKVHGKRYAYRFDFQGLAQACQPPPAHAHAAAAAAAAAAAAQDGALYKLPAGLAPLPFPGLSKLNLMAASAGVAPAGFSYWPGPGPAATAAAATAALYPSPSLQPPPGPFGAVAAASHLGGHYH
# Procedure, shortened: as §1
# [11] = biological target: ETV5 (Homo sapiens, UniProt P41161 1-510); conditions: protein: recombinant; tags: N-terminal GST; dsDNA, one strand shown
# Procedure, shortened: as §1
# [12] = biological target: HSF1 (Homo sapiens, UniProt Q00613 1-529); conditions: protein: recombinant; tags: N-terminal GST; chain copies: 3; dsDNA, one strand shown
# Procedure, shortened: as §1
# [13] = biological target: T8, SPIC (Homo sapiens, UniProt Q8N5J4 1-248); conditions: protein: recombinant; tags: N-terminal GST; dsDNA, one strand shown
# T8 sequence: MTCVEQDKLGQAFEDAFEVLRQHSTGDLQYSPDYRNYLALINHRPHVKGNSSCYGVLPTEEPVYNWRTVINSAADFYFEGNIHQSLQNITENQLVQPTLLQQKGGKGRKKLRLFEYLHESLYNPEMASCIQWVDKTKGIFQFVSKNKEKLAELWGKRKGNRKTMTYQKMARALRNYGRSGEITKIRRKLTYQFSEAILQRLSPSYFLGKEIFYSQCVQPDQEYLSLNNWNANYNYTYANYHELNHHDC
# Procedure, shortened: as §1
# [14] = biological target: ELF4 (Homo sapiens, UniProt Q99607 1-663); conditions: protein: recombinant; tags: N-terminal GST; dsDNA, one strand shown
# Procedure, shortened: as §1
# [15] = biological target: T9, ELK4 (Homo sapiens, UniProt P28324-2 1-405); conditions: protein: recombinant; tags: N-terminal GST; dsDNA, one strand shown
# T9 sequence: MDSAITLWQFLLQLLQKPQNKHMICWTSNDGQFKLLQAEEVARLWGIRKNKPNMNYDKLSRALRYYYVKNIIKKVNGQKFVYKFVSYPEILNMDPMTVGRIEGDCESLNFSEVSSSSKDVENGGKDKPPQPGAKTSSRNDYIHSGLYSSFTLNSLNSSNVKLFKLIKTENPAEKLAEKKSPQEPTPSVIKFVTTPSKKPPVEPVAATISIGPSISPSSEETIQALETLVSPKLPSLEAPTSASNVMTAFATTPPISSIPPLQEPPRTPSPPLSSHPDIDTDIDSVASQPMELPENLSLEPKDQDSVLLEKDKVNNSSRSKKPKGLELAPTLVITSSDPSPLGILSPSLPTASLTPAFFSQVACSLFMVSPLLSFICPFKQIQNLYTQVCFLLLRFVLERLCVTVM
# Procedure, shortened: as §1
# [16] = biological target: T10, ETV2 (Homo sapiens, UniProt O00321 1-342); conditions: protein: recombinant; tags: N-terminal GST; dsDNA, one strand shown
# T10 sequence: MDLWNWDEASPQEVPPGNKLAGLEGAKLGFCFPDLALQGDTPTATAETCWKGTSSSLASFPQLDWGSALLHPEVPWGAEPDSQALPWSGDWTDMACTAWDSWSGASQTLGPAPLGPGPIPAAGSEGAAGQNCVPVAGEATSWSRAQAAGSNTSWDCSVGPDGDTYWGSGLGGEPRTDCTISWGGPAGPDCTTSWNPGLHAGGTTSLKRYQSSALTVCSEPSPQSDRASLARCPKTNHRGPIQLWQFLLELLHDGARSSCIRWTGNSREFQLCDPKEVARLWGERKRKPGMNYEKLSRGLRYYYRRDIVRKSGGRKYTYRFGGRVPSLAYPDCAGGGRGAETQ
# Procedure, shortened: as §1
# [17] = biological target: T11, ELF3 (Homo sapiens, UniProt P78545 1-371); conditions: protein: recombinant; tags: N-terminal GST; dsDNA, one strand shown
# T11 sequence: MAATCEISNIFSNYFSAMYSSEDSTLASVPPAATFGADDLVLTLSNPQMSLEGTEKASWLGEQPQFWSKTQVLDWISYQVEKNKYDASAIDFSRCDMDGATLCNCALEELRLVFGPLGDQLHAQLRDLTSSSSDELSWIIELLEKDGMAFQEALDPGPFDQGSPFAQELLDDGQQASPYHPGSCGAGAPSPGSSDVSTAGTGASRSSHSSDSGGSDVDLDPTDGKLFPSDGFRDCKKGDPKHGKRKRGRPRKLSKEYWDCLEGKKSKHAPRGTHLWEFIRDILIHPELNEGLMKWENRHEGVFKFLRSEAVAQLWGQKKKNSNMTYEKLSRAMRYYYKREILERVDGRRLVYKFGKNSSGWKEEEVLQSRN
# Procedure, shortened: as §1
# [18] = biological target: ETV1 (Homo sapiens, UniProt P50549 1-477); conditions: protein: recombinant; tags: N-terminal GST; dsDNA, one strand shown
# Procedure, shortened: as §1
# Chain of SPIB (Q01892 whole entry): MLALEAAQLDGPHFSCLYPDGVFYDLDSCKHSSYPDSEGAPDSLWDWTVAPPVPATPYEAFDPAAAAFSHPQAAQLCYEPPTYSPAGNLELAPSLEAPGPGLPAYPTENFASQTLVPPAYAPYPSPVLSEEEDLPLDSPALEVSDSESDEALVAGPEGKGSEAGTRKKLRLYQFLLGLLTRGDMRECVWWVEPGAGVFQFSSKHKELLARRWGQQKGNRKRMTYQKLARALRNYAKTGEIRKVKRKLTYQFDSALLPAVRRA
# Chain of ELF4 (Q99607 whole entry): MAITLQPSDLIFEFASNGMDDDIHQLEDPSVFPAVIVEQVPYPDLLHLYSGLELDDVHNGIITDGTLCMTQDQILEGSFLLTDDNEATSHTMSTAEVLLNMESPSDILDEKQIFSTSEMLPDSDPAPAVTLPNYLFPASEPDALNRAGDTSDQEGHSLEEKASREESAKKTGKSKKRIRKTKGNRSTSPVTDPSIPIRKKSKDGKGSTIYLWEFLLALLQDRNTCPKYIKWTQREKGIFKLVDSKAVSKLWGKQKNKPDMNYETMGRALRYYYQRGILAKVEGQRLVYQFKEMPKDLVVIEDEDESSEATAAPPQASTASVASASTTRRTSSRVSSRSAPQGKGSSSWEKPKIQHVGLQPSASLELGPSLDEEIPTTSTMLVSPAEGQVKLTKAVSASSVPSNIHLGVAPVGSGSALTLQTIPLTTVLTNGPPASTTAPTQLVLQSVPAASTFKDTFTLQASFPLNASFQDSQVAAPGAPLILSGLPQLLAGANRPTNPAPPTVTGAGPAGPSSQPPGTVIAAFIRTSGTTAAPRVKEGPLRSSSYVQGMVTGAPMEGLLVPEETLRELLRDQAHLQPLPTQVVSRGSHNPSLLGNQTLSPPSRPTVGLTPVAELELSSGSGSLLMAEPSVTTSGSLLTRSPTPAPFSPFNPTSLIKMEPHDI
# Chain of ETV5 (P41161 whole entry): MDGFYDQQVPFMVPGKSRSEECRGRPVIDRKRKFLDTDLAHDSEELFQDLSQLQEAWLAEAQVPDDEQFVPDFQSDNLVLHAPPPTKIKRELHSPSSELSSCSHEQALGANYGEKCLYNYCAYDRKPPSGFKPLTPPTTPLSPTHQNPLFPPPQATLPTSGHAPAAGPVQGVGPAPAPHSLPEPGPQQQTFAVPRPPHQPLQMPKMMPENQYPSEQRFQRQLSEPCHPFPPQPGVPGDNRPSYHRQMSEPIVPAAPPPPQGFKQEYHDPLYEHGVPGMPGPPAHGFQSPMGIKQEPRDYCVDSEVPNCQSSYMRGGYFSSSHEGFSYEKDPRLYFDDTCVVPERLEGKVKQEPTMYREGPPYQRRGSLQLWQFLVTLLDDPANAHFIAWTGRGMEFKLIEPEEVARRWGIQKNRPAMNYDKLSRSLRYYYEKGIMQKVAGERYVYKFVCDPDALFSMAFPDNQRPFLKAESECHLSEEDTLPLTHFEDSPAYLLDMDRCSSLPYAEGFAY
# Chain of ETV1 (P50549 whole entry): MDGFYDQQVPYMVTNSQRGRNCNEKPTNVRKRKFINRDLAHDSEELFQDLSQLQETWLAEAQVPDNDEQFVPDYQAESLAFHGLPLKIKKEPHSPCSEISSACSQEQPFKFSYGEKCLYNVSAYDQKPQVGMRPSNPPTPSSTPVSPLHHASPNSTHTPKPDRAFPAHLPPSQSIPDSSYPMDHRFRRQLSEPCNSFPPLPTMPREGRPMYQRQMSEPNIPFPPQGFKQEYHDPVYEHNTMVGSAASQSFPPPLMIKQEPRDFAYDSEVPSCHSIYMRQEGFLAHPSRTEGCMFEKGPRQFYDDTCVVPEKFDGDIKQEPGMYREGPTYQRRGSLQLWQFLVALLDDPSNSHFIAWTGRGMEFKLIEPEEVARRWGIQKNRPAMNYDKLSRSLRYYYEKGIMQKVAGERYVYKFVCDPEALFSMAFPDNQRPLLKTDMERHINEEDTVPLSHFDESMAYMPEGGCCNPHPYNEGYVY
# Chain of ELF1 (P32519 whole entry): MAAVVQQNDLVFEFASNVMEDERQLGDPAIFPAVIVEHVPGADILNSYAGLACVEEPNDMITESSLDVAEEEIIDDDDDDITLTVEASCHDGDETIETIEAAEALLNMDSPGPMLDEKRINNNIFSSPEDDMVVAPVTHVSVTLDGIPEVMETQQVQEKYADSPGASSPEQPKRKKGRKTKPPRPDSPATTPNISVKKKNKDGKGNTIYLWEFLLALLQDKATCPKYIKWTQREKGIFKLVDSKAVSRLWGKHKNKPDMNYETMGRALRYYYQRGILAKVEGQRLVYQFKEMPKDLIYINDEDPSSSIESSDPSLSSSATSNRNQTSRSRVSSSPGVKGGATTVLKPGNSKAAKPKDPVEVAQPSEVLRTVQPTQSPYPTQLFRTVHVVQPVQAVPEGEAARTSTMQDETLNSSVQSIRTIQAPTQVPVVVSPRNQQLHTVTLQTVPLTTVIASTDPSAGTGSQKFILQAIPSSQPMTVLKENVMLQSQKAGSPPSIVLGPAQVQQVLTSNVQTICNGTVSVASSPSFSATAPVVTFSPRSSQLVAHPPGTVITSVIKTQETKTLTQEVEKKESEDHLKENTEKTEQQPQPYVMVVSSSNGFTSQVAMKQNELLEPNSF
# Chain of HSF1 (Q00613 whole entry): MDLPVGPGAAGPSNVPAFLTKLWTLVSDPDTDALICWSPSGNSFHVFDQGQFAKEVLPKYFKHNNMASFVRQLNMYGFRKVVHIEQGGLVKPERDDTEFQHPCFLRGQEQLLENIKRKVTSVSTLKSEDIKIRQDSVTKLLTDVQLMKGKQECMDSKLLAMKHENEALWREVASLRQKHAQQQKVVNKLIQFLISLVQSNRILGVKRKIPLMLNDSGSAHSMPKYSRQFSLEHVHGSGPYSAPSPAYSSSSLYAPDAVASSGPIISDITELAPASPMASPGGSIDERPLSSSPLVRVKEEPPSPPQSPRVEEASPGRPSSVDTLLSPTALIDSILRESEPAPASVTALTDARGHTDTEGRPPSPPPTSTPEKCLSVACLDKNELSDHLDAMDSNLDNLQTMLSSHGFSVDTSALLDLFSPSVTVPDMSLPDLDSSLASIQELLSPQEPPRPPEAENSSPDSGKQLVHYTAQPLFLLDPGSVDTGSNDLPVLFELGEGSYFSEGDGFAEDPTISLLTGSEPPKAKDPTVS
sequence,measurement,setting,value
GAAATG,binding signal,[1],"1.52 fold enrichment (6-mer frequency, TF over GST control)"
same,binding signal,[2],"1.61 fold enrichment (6-mer frequency, TF over GST control)"
same,binding signal,[3],"1.55 fold enrichment (6-mer frequency, TF over GST control)"
same,binding signal,[4],"1.73 fold enrichment (6-mer frequency, TF over GST control)"
same,binding signal,[5],"1.54 fold enrichment (6-mer frequency, TF over GST control)"
same,binding signal,[6],"1.65 fold enrichment (6-mer frequency, TF over GST control)"
same,binding signal,[7],"1.67 fold enrichment (6-mer frequency, TF over GST control)"
same,binding signal,[8],"1.6 fold enrichment (6-mer frequency, TF over GST control)"
same,binding signal,[9],"1.6 fold enrichment (6-mer frequency, TF over GST control)"
same,binding signal,[10],"1.77 fold enrichment (6-mer frequency, TF over GST control)"
same,binding signal,[11],"1.7 fold enrichment (6-mer frequency, TF over GST control)"
same,binding signal,[12],"1.1 fold enrichment (6-mer frequency, TF over GST control)"
same,binding signal,[13],"1.56 fold enrichment (6-mer frequency, TF over GST control)"
same,binding signal,[14],"1.49 fold enrichment (6-mer frequency, TF over GST control)"
same,binding signal,[15],"1.65 fold enrichment (6-mer frequency, TF over GST control)"
same,binding signal,[16],"1.55 fold enrichment (6-mer frequency, TF over GST control)"
same,binding signal,[17],"1.78 fold enrichment (6-mer frequency, TF over GST control)"
same,binding signal,[18],"1.58 fold enrichment (6-mer frequency, TF over GST control)"
